PubChem BioAssay AID1159580 (chemical genetic matrix, 2015)
The campaign covered roughly 5,500 compounds. About 2,000 (36%) were called active. Roughly 18% stayed inconclusive and do not appear here. Rule as the data show it: active = normalized growth mostly below about 0.91 (no sharp cut-off); inconclusive = no clear call, values can overlap the other calls; inactive = mostly above about 0.92. The list shows a part of the results.

Test: chemical genetic growth profiling, strain panel (AID 1159580);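 also: tested at 20 µM; growth read once vehicle control cultures reached saturation at 30 °C; 1 = growth at the plate median or of vehicle wells; lower values mean less growth of the strain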
Conditions: growth OD

Measured: normalized growth

C#C[C@]1(O)CCC2C3CCC4=C(CCC(=O)C4)C3CC[C@@]21C (some centres undefined)
inactive: S. cerevisiae deletion strains, locus YJR075W, strain HOC1, stronger effect = lower value 1.02 | S. cerevisiae deletion strains, locus YKL009W, strain mrt4, stronger effect = lower value 0.974 | S. cerevisiae deletion strains, locus YKL068W, stronger effect = lower value 1.01 | S. cerevisiae deletion strains, locus YKL085W, strain MDH1 (second series), stronger effect = lower value 1.01 | S. cerevisiae deletion strains, locus YKL085W, strain MDH1, stronger effect = lower value 1.01 | S. cerevisiae deletion strains, locus YKL160W, strain elf1, stronger effect = lower value 0.998 | S. cerevisiae deletion strains, locus YKL190W, strain CNB1, stronger effect = lower value 1.04 | S. cerevisiae deletion strains, locus YKR001C, strain vps1, stronger effect = lower value 1.01 | S. cerevisiae deletion strains, locus YKR026C, strain gcn3, stronger effect = lower value 0.986 | S. cerevisiae deletion strains, locus YKR091W, strain srl3, stronger effect = lower value 0.982 | S. cerevisiae deletion strains, locus YLL001W, strain dnm1, stronger effect = lower value 1 | S. cerevisiae deletion strains, locus YLL026W, stronger effect = lower value 0.994 | S. cerevisiae deletion strains, locus YLL041C, strain sdh2, stronger effect = lower value 0.977 | S. cerevisiae deletion strains, locus YLR027C, strain aat2, stronger effect = lower value 0.983 | S. cerevisiae deletion strains, locus YLR039C, strain RIC1, stronger effect = lower value 0.911 | S. cerevisiae deletion strains, locus YLR058C, strain SHM2, stronger effect = lower value 1.01 | S. cerevisiae deletion strains, locus YLR102C, strain apc9, stronger effect = lower value 1.01 | S. cerevisiae deletion strains, locus YLR113W, strain HOG1, stronger effect = lower value 0.852 | S. cerevisiae deletion strains, locus YLR221C, strain rsa3, stronger effect = lower value 0.96 | S. cerevisiae deletion strains, locus YLR258W, strain gsy2, stronger effect = lower value 0.973 | S. cerevisiae deletion strains, locus YLR262C, strain YPT6, stronger effect = lower value 0.868 | S. cerevisiae deletion strains, locus YLR268W, strain sec22, stronger effect = lower value 0.959 | S. cerevisiae deletion strains, locus YLR320W, strain mms22, stronger effect = lower value 0.963 | S. cerevisiae deletion strains, locus YLR330W, strain CHS5, stronger effect = lower value 1.02 | S. cerevisiae deletion strains, locus YLR342W, strain FKS1 (second series), stronger effect = lower value 0.953 | S. cerevisiae deletion strains, locus YLR342W, strain FKS1, stronger effect = lower value 0.968 | S. cerevisiae deletion strains, locus YLR357W, strain rsc2, stronger effect = lower value 1.03 | S. cerevisiae deletion strains, locus YLR370C, strain arc18, stronger effect = lower value 0.97 | S. cerevisiae deletion strains, locus YLR371W, strain rom2, stronger effect = lower value 1 | S. cerevisiae deletion strains, locus YLR384C, strain iki3, stronger effect = lower value 0.974 | S. cerevisiae deletion strains, locus YLR418C, strain cdc73, stronger effect = lower value 0.961 | S. cerevisiae deletion strains, locus YML016C, strain PPZ1, stronger effect = lower value 1.01 | S. cerevisiae deletion strains, locus YML032C, strain rad52, stronger effect = lower value 0.975 | S. cerevisiae deletion strains, locus YML120C, strain ndi1, stronger effect = lower value 0.97 | S. cerevisiae deletion strains, locus YML124C, strain tub3, stronger effect = lower value 1.01 | S. cerevisiae deletion strains, locus YMR058W, strain fet3, stronger effect = lower value 0.963 | S. cerevisiae deletion strains, locus YMR078C, strain ctf18, stronger effect = lower value 1 | S. cerevisiae deletion strains, locus YMR125W, strain sto1, stronger effect = lower value 1.01 | S. cerevisiae deletion strains, locus YMR129W, stronger effect = lower value 0.972 | S. cerevisiae deletion strains, locus YMR205C, strain PFK2, stronger effect = lower value 0.978 | S. cerevisiae deletion strains, locus YMR223W, strain ubp8, stronger effect = lower value 1.01 | S. cerevisiae deletion strains, locus YMR231W, strain pep5, stronger effect = lower value 0.981 | S. cerevisiae deletion strains, locus YMR307W, strain GAS1, stronger effect = lower value 0.989 | S. cerevisiae deletion strains, locus YNL067W, strain RPL9B, stronger effect = lower value 1.02 | S. cerevisiae deletion strains, locus YNL071W, strain lat1, stronger effect = lower value 0.963 | S. cerevisiae deletion strains, locus YNL128W, strain TEP1, stronger effect = lower value 1.03 | S. cerevisiae deletion strains, locus YNL153C, strain GIM3, stronger effect = lower value 1.03 | S. cerevisiae deletion strains, locus YNL183C, strain NPR1, stronger effect = lower value 0.919 | S. cerevisiae deletion strains, locus YNL209W, strain ssb2, stronger effect = lower value 0.989 | S. cerevisiae deletion strains, locus YNL233W, strain BNI4, stronger effect = lower value 0.998 | S. cerevisiae deletion strains, locus YNL248C, strain rpa49, stronger effect = lower value 0.96 | S. cerevisiae deletion strains, locus YNL250W, strain rad50, stronger effect = lower value 0.992 | S. cerevisiae deletion strains, locus YNL271C, strain bni1, stronger effect = lower value 0.991 | S. cerevisiae deletion strains, locus YNL298W, strain CLA4, stronger effect = lower value 0.986 | S. cerevisiae deletion strains, locus YNL307C, strain MCK1, stronger effect = lower value 0.99 | S. cerevisiae deletion strains, locus YNL322C, strain KRE1 (second series), stronger effect = lower value 0.97 | S. cerevisiae deletion strains, locus YNR049C, strain mso1, stronger effect = lower value 0.982 | S. cerevisiae deletion strains, locus YNR052C, strain pop2, stronger effect = lower value 0.992 | S. cerevisiae deletion strains, locus YOL006C, strain TOP1, stronger effect = lower value 0.931 | S. cerevisiae deletion strains, locus YOL012C, strain htz1 1.9 | S. cerevisiae deletion strains, locus YOL147C, strain pex11, stronger effect = lower value 1.01 | S. cerevisiae deletion strains, locus YOR001W, strain rrp6, stronger effect = lower value 0.936 | S. cerevisiae deletion strains, locus YOR061W, strain CKA2, stronger effect = lower value 1 | S. cerevisiae deletion strains, locus YOR069W, strain VPS5, stronger effect = lower value 1.02 | S. cerevisiae deletion strains, locus YOR070C, strain gyp1, stronger effect = lower value 1 | S. cerevisiae deletion strains, locus YOR080W, strain dia2, stronger effect = lower value 0.999 | S. cerevisiae deletion strains, locus YOR083W, strain WHI5, stronger effect = lower value 0.985 | S. cerevisiae deletion strains, locus YOR106W, strain vam3, stronger effect = lower value 0.991 | S. cerevisiae deletion strains, locus YOR136W, strain idh2, stronger effect = lower value 1 | S. cerevisiae deletion strains, locus YOR144C, strain elg1, stronger effect = lower value 1 | S. cerevisiae deletion strains, locus YOR184W, strain ser1, stronger effect = lower value 0.898 | S. cerevisiae deletion strains, locus YOR231W, strain MKK1, stronger effect = lower value 0.919 | S. cerevisiae deletion strains, locus YOR265W, strain rbl2, stronger effect = lower value 0.987 | S. cerevisiae deletion strains, locus YOR270C, strain vph1, stronger effect = lower value 0.955 | S. cerevisiae deletion strains, locus YOR290C, strain snf2, stronger effect = lower value 0.932 | S. cerevisiae deletion strains, locus YOR316C, strain cot1, stronger effect = lower value 1 | S. cerevisiae deletion strains, locus YPL051W, strain arl3, stronger effect = lower value 0.983 | S. cerevisiae deletion strains, locus YPL078C, strain atp4, stronger effect = lower value 0.93 | S. cerevisiae deletion strains, locus YPL106C, strain sse1, stronger effect = lower value 1.03 | S. cerevisiae deletion strains, locus YPL240C, strain hsp82, stronger effect = lower value 0.981 | S. cerevisiae deletion strains, locus YPL241C, strain CIN2, stronger effect = lower value 1.02 | S. cerevisiae deletion strains, locus YPL256C, strain CLN2, stronger effect = lower value 0.838 | S. cerevisiae deletion strains, locus YPR119W, strain clb2, stronger effect = lower value 1 | S. cerevisiae deletion strains, locus YPR141C, strain kar3, stronger effect = lower value 1.01 | S. cerevisiae deletion strains, locus YPR163C, strain tif3, stronger effect = lower value 1.02 | S. cerevisiae deletion strains, locus YPR167C, strain met16, stronger effect = lower value 1 | S. cerevisiae deletion strains, strain wtn01, stronger effect = lower value 0.996 | S. cerevisiae strains, strain wild type, stronger effect = lower value 1.03
active: S. cerevisiae deletion strains, locus YLR262C, strain YPT6 (second series), stronger effect = lower value 0.825
